Some test systems named below: SR leukemia; RPMI-8226 leukemia; OVCAR-8 ovarian; OVCAR-5 ovarian; OVCAR-4 ovarian; SK-OV-3 ovarian; IGROV1 ovarian; OVCAR-3 ovarian; HS 578T breast; NCI/ADR-RES ovarian; T-47D breast; BT-549 breast; MDA-MB-435 melanoma; SW-620 colon; MCF7 breast; HCT-116 colon; HCC-2998 colon; KM12 colon.
What all share (assay): NCI-60 one-dose screen, 48 h (100 = growth as untreated, 0 = no growth, -100 = all killed)
What all share (conditions): 10 µM unless noted

Structures are written as SMILES. Compounds without any hit were thinned out: in the full panel of roughly 83,000, 20% have a hit.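 For each line, cells grew in 96-well plates with the test compound present at a single concentration for 48 hours.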 Unmarked numbers belong to inactive results. Active and inactive are the calls of the source. How the source made its calls: active means growth percent below 10; inactive means the rest.

Take `Cc1cc2c(C(=O)NCC#N)cccc2n1-c1nc2c(c(NCc3ccccc3)n1)CCCC2`: the growth is 4.15% (active) in the assay on SR leukemia; 5.03% (active) in the assay with RPMI-8226 leukemia; 8.66% (active) in the assay on OVCAR-8 ovarian; 1.88% (active) in the assay with OVCAR-5 ovarian; -8.8% (active) with OVCAR-4 ovarian; -6.94% (active) in the assay with SK-OV-3 ovarian. The growth with IGROV1 ovarian was -22.1% (active); with OVCAR-3 ovarian, -59.9% (active); in the assay with HS 578T breast, 12%; in the assay with NCI/ADR-RES ovarian it was 1.16% (active); in the assay on T-47D breast it was -16.6% (active); with BT-549 breast, -34.8% (active). For the same compound, the growth in the assay with MDA-MB-435 melanoma is -59.8% (active); in the assay with SW-620 colon, 2.79% (active); with MCF7 breast, 1.12% (active); with HCT-116 colon, -14.4% (active); in the assay with HCC-2998 colon, -87.6% (active); in the assay with KM12 colon, -38.7% (active).

For `COc1cc(/C=N/NC(=O)c2cnn3c2NC(c2ccccc2)C3)ccc1Oc1ccccc1` (centres undefined), the growth in the assay on SR leukemia was 18%; in the assay on RPMI-8226 leukemia, 56.1%; in the assay on OVCAR-8 ovarian, 30.7%; with OVCAR-5 ovarian it was 59.6%; with OVCAR-4 ovarian, 31.7%; with SK-OV-3 ovarian it was 27.6%. Further, the growth in the assay with IGROV1 ovarian is 33.8%; in the assay on OVCAR-3 ovarian, -23.4% (active); in the assay with HS 578T breast it was 37.8%; in the assay with NCI/ADR-RES ovarian it was 41.3%; in the assay on T-47D breast, 28.6%; with BT-549 breast it was 6.76% (active). For the same compound, the growth is -22.9% (active) in the assay on MDA-MB-435 melanoma; 24.9% in the assay on SW-620 colon; 9.6% (active) in the assay on MCF7 breast; 1.82% (active) in the assay with HCT-116 colon; 57.3% in the assay on HCC-2998 colon; 16.6% in the assay with KM12 colon.

For `N/C(=N\C(N)=N\c1nc2ccccc2s1)c1ccnc(Br)c1`, the growth is 25% in the assay on SR leukemia; 23.6% in the assay with RPMI-8226 leukemia; 33.8% in the assay on OVCAR-8 ovarian; 89.4% with OVCAR-5 ovarian; 59.1% in the assay on OVCAR-4 ovarian; 29.6% with SK-OV-3 ovarian. Besides, the growth with IGROV1 ovarian is 25.8%; in the assay with OVCAR-3 ovarian, 9.06% (active); in the assay on HS 578T breast, 19.3%; with NCI/ADR-RES ovarian, 20.1%; in the assay on T-47D breast it was 54.3%; in the assay with BT-549 breast it was 41.9%. Besides, the growth in the assay on MDA-MB-435 melanoma was -25.2% (active); in the assay on SW-620 colon, 13.5%; in the assay on MCF7 breast, 16.6%; in the assay with HCT-116 colon, 20.2%; with HCC-2998 colon, 70.3%; with KM12 colon it was 23.9%.

`Cc1ccc(-c2[nH][nH]c(=O)c2-c2nc3ccccc3s2)cc1`: the growth with SR leukemia is 97.9%; in the assay on RPMI-8226 leukemia, 96.9%; in the assay on OVCAR-8 ovarian, 105%; in the assay with OVCAR-5 ovarian it was 94.4%; with OVCAR-4 ovarian, 105%; in the assay with SK-OV-3 ovarian, 104%. The growth in the assay on IGROV1 ovarian was 106%; in the assay on OVCAR-3 ovarian, 111%; in the assay with HS 578T breast, 97.3%; with NCI/ADR-RES ovarian, 98%; with T-47D breast, 103%; in the assay on BT-549 breast it was 123%. In addition, the growth with MDA-MB-435 melanoma is 100%; with SW-620 colon it was 93.9%; with MCF7 breast it was 97.1%; in the assay on HCT-116 colon it was 100%; with HCC-2998 colon, 99.7%; in the assay on KM12 colon it was 103%.

For the compound `CCOc1cccc(-c2nc(N)nc(Nc3ccccc3SSc3ccccc3Nc3nc(N)nc(-c4cccc(OCC)c4)n3)n2)c1`, the growth with SR leukemia was 7.62% (active); with RPMI-8226 leukemia it was 56.4%; in the assay with OVCAR-8 ovarian, 59.9%; in the assay on OVCAR-5 ovarian, 99.7%; in the assay with OVCAR-4 ovarian it was 71.7%; with SK-OV-3 ovarian, 125%. In addition, the growth is 62.6% in the assay on IGROV1 ovarian; 80.2% in the assay on OVCAR-3 ovarian; 69.2% in the assay on HS 578T breast; 19% in the assay with NCI/ADR-RES ovarian; 44.5% in the assay on T-47D breast; 78.7% in the assay with BT-549 breast. The growth in the assay on MDA-MB-435 melanoma is 88.8%; in the assay on SW-620 colon it was 76.4%; in the assay on MCF7 breast, 70.1%; in the assay with HCT-116 colon, 57.2%; in the assay with HCC-2998 colon, 97.8%; in the assay on KM12 colon, 40.6%.

As to `O=C(/C(=C/c1ccc([N+](=O)[O-])cc1)SCc1ccc(F)cc1)c1ccc(F)cc1`, the growth was 6.69% (active) with SR leukemia; -28.7% (active) in the assay on RPMI-8226 leukemia; 93.1% in the assay with OVCAR-8 ovarian; 97.9% in the assay with OVCAR-5 ovarian; 73.2% in the assay on OVCAR-4 ovarian; 103% in the assay on SK-OV-3 ovarian. Also, the growth in the assay with IGROV1 ovarian is 78%; in the assay on OVCAR-3 ovarian, 82.9%; with HS 578T breast, 89.2%; with NCI/ADR-RES ovarian, 77.1%; with T-47D breast, 79.8%; in the assay on BT-549 breast it was 98.2%. Also, the growth in the assay on MDA-MB-435 melanoma was 85%; in the assay with SW-620 colon, -27.5% (active); in the assay with MCF7 breast it was 9.8% (active); in the assay on HCT-116 colon, -25.2% (active); in the assay with HCC-2998 colon, 88.4%; in the assay with KM12 colon it was 59.8%.

With `Cn1c(N2NC(=O)C(N=Nc3ccc(S(N)(=O)=O)cc3)C2=O)nc(-c2ccco2)c(C#N)c1=O` (centres undefined), the growth with SR leukemia is 1.63% (active); in the assay on RPMI-8226 leukemia, 3.99% (active); in the assay with OVCAR-8 ovarian, 90.2%; with OVCAR-5 ovarian, 115%; with OVCAR-4 ovarian, 59.2%; with SK-OV-3 ovarian, 102%. In addition, the growth with IGROV1 ovarian is 30.7%; in the assay with OVCAR-3 ovarian, 72.7%; with HS 578T breast it was 104%; in the assay on NCI/ADR-RES ovarian, 93%; in the assay with T-47D breast, 72.2%; in the assay on BT-549 breast, 109%. Moreover, the growth in the assay with MDA-MB-435 melanoma is 119%; in the assay with SW-620 colon, 51.9%; with MCF7 breast it was 68%; in the assay on HCT-116 colon, 76.4%; in the assay on HCC-2998 colon, 51.1%; in the assay with KM12 colon it was 85.5%.

`N#Cc1c(NC(=O)NCc2ccccc2)sc2c1CCCC2`: the growth is 23.3% in the assay on SR leukemia; 17.7% in the assay on RPMI-8226 leukemia; 26.8% with OVCAR-8 ovarian; 46% in the assay with OVCAR-5 ovarian; 48.4% with OVCAR-4 ovarian; 35.1% in the assay on SK-OV-3 ovarian. For the same compound, the growth in the assay with IGROV1 ovarian was 28.8%; in the assay with OVCAR-3 ovarian, -15.7% (active); in the assay on HS 578T breast, 9.64% (active); in the assay with NCI/ADR-RES ovarian, 11.1%; in the assay on T-47D breast it was 40%; in the assay on BT-549 breast, 24.1%. Also, the growth in the assay with MDA-MB-435 melanoma is -35.3% (active); in the assay on SW-620 colon it was 24%; in the assay on MCF7 breast, 19.5%; in the assay on HCT-116 colon, 12.2%; in the assay on HCC-2998 colon, 22.4%; in the assay with KM12 colon, 20.5%.

These data come from PubChem BioAssay (NCI).
